# Reference: publication PMC4336329 (PLoS ONE, 2015)
# Out of some 310,000 compounds screened, about 2,200 (0.71%) showed an effect of 50% or more. The effect is printed as a negative number. This is one part of a sample in which strong results are shown more often than they occur.
# Target: human ether-à-go-go-related gene (hERG) potassium channel (human, UniProt Q12809)
# Test: primary screen, population patch clamp on CHO cells stably expressing hERG; higher = less effect of the substance
# Sequence of human ether-à-go-go-related gene (hERG) potassium channel (Q12809 whole entry, looked up): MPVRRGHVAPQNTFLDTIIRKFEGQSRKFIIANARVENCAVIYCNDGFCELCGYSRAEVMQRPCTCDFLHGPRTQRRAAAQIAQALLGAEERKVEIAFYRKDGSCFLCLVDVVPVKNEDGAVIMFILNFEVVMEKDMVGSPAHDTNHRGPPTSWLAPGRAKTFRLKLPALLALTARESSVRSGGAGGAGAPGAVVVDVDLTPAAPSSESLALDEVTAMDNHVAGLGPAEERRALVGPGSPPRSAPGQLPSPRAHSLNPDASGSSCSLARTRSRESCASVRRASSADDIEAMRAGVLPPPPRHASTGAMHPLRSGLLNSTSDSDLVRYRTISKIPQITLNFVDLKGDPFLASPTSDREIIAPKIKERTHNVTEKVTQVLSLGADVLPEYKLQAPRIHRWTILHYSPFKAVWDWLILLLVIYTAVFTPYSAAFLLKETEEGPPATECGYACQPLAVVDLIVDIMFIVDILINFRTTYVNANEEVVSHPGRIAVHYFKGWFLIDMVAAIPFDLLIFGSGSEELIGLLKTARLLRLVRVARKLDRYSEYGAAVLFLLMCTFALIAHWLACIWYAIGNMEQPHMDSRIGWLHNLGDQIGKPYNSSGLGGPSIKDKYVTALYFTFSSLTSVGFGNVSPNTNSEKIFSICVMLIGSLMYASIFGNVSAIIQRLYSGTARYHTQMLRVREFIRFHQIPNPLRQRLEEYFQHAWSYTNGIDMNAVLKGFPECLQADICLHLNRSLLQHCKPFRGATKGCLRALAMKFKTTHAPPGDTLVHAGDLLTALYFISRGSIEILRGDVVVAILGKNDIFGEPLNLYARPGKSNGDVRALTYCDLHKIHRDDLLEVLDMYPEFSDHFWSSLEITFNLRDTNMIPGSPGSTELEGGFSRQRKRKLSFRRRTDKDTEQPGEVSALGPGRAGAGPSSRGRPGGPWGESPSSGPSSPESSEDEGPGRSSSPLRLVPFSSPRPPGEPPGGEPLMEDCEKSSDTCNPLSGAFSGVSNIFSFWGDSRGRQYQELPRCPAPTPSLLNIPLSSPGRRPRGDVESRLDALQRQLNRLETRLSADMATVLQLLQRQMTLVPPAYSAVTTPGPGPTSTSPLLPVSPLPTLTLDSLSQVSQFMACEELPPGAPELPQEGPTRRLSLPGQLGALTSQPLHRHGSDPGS
row,Structure (SMILES),"hERG current change (%, negative = inhibition) at 1uM [%]"
1,Cc1ccc(Cn2c(SCC(=O)N(C)C3CCS(=O)(=O)C3)nc3ccccc3c2=O)cc1 (stereo not shown),-41.9
2,Cc1cc(N2CCN(C(=O)c3ccco3)CC2)nc(-c2ccccc2)n1,-22.6
3,CCOC(=O)c1oc2ccccc2c1NC(=O)COc1cccc(OC)c1,14.2
4,CCN(C(=O)c1cc2c(=O)n3cccc(C)c3nc2n1CCCOC)C1CCCCC1,4.12
5,c1ccc(Cc2noc(CN3CCN(C4CCc5ccccc5C4)CC3)n2)cc1 (stereo not shown),-76.1
6,CCOC(=O)C1CCN(C2CCN(C(=O)c3oc4c(C)c(C)ccc4c3C)CC2)CC1,-15.6
7,CCCC(c1nnnn1C1CCCCC1)N1CCN(C2CCCC2)CC1.Cl (stereo not shown),-16.6
8,CC1CCN(CCCNC(=O)c2ccc(CSCc3cccc(Cl)c3)o2)CC1,-62.4
9,CCn1c(SCC(N)=O)nnc1-c1ccc(OC)c(OC)c1,19.4
10,CC(=O)N1CCc2cc(Br)cc(S(=O)(=O)N3CCc4ccccc43)c21,-1.76
11,O=[N+]([O-])c1ccc(N2CCN(c3ccccc3)CC2)cc1,9.45
12,N=c1c(S(=O)(=O)c2ccccc2)cc2c(=O)n3ccccc3nc2n1CC1CCCO1 (stereo not shown),-17
13,Cc1cccc(C)c1OCC(O)CN1CCc2ccccc2C1.Cl (stereo not shown),-24.3
14,CCOc1ccc(NC(C)=O)cc1[N+](=O)[O-],5.43
15,CCn1cnc2cc(NCc3nc4ccccc4n3Cc3ccccc3)ccc21,-15.2
16,COC(=O)/C=c1/s/c(=C(\C#N)C(=O)NCc2ccco2)n(-c2ccccc2)c1=O,14.8
17,O=C(c1cc2c([nH]c1=O)CCCC2)N1CCc2c([nH]c3ccccc23)C1c1ccccc1F (stereo not shown),7.44
18,CCOc1ccc(C(=O)Nc2c(C(=O)N3CCC(N4CCCCC4)CC3)oc3ccccc23)cc1,-82
19,CC1CCCN(CC(O)COC(c2ccccc2)c2ccccc2)C1 (stereo not shown),-15
20,COc1cc(SC)ccc1C(=O)N1CCc2ccccc21,13.9
21,CCCCNC(=O)/C=C/c1cccs1,24.3
22,CC1CCCCN1C(=O)Nc1cccc(C(F)(F)F)c1 (stereo not shown),9.57
23,Cc1cccn2c(=O)c3cc(C#N)c(=NC(=O)c4ccncc4)n(CCCOC(C)C)c3nc12,-89.7
24,COc1ccccc1N1CCN(C(=O)c2cc(=O)c3cc(C)ccc3o2)CC1,-8.99
25,CCCCN(C(=O)c1cc(OC)c(OC)c(OC)c1)C1=CC2CCC(C1)N2C.Cl (stereo not shown),8.68
26,O=c1c(C=NCCCn2ccnc2)c(-c2ccccc2)[nH]n1-c1nc2ccccc2s1,-26.9
27,O=c1c2ccccc2nc(SCCN2CCCCC2)n1CCc1ccccc1,-10
28,COC(=O)CN1C(=O)[C@H]2[C@@H](C3CC3)N3C(=O)CN(Cc4ccc(-c5ccccc5)cc4)C(=O)[C@@]3(Cc3ccccc3)[C@H]2C1=O,15.6

row,Structure (SMILES),"hERG current change (%, negative = inhibition) at 1uM [%]"
1,COc1ccc(NC(=O)CCCn2cc([N+](=O)[O-])cn2)cc1,1.91
2,O=C1N(C2CCCC2)C[C@@H]2C[C@@H](c3cccn3-c3nccs3)N3CCC[C@@]123,-60.3
3,CCOC(=O)C1(CCCc2ccccc2)CCN(Cc2ccn[nH]2)CC1,-27.8
4,CC(C)C(Sc1nc(-c2ccccc2)cc(-c2ccccc2)c1C#N)C(=O)O (stereo not shown),9.23
5,O=C1C2CCCN2C(=O)N1CCN1CCN(c2ccccc2)CC1 (stereo not shown),-10.6
6,Cc1ccc(-c2cc(C(=O)Nc3ccc(S(=O)(=O)Nc4onc(C)c4C)cc3)[nH]n2)c(O)c1,-1.84
7,CCN(CC)CCN(Cc1cc2ccc(C)cc2[nH]c1=O)C(=O)NC1CCCCC1,-23.9
8,Cc1ccccc1N1C(=O)C(Oc2ccc(Cl)cc2)C1CNCCCOC(C)C (stereo not shown),-3.82
9,COc1cccc(C(=O)NC2CC3CCC(C2)N3Cc2ccccc2)c1 (stereo not shown),-2.53
10,Cc1cc(C)nc(SCc2nnc(SCc3ccc([N+](=O)[O-])cc3)n2Cc2ccco2)n1,-57.5
11,COc1ccc(CN2CCC(n3nccc3NC(=O)C3CCCC3)CC2)c(OC)c1,-70.6
12,O=C(Nc1ccnn1C1CCN(Cc2ccc3nonc3c2)CC1)c1cccc(F)c1,-1.92
13,CCCCn1c2c(c(=N)c3ccccc31)CCC2.I,-16.6
14,O=C(CN1CCCCC1)Nc1ccccc1-c1ccccc1,14.4
15,CCn1c(=N)n(CC(O)COc2ccc(C)cc2)c2ccccc21.Cl (stereo not shown),-16.8
16,CCC(C)NC(=O)Cn1nc(Cc2ccncc2)c2ccccc2c1=O (stereo not shown),10.1
17,Cc1ccc(OCC(O)Cn2c(=N)n(CCN3CCCCC3)c3ccccc32)cc1.Cl (stereo not shown),-30.1
18,CCN(CC(=O)NCc1ccc(F)cc1)Cc1nc2cc(Cl)ccc2c(=O)[nH]1,-52.5
19,Cc1cc(=O)oc2c3c(cc(OCC(=O)NCc4ccco4)c12)OC(C)(C)CC3,-1.54
20,Cc1cccc(NC(=S)N/N=C/c2ccc([N+](=O)[O-])s2)c1,11.2
21,CSCCC(NC(=O)c1ccccc1)C(=O)NC1CCCC1 (stereo not shown),4.81
22,CCCN1CCC(=O)N([C@H](CSc2ccc(OC)cc2)c2ccccc2)CC1,-81.7
23,COc1ccc(N2C(=O)CCC(C(=O)N3CCN(c4ccccn4)CC3)C2c2ccc(F)cc2)cc1 (stereo not shown),-21.3
24,COc1ccc(C(Nc2cc(C)ccn2)c2ccc3ccc(C)nc3c2O)cc1 (stereo not shown),4.46
25,Cc1ccc2nc3c(cc(C(=O)NCc4ccco4)c(=N)n3Cc3ccco3)c(=O)n2c1,-86.5
26,COc1ccc(C(=O)c2coc3ccc(O)c(CN(C)C)c23)cc1,-29.3
27,O=C(NC1CCN(Cc2ccc(Cl)cc2Cl)CC1)c1ccccc1,-6.37
